Sampled rows, rich in hits. Any-hit rate of the full collection: about 1.4%.
Mtb MbtI inh = blocks the Mycobacterium tuberculosis siderophore enzyme MbtI | purified MbtI enzyme, fluorescence intensity read-out | 100,000 compounds, 0.89% hits | inhibition, % (no concentration beside the values) | P9WFX0 | AID 493033; in the data active = inhibition mostly above about 56%, no sharp cut-off; inactive = mostly below about 77%
AID504770 = E. coli YBA685 growth inhibition, screen for V. cholerae RctB inhibitors. AID 504770. E. coli YBA685 rctB-dependent plasmid, OD600 growth, 3 h; active compounds read low. z-score (no concentration beside the values). 130,000 compounds, 0.27% hits; in the data active = z-score below about -2, passing the limit was not always enough
MenB inh = Mtb MenB enzyme inhibition. AID 540299. 100,000 compounds, 0.43% hits. P9WNP5. MenB enzyme assay, absorbance read-out. inhibition, % (concentration not given with the values); in the data active = inhibition above about 21%, passing the limit was not always enough
Target sequence (P9WNP5 whole entry, looked up): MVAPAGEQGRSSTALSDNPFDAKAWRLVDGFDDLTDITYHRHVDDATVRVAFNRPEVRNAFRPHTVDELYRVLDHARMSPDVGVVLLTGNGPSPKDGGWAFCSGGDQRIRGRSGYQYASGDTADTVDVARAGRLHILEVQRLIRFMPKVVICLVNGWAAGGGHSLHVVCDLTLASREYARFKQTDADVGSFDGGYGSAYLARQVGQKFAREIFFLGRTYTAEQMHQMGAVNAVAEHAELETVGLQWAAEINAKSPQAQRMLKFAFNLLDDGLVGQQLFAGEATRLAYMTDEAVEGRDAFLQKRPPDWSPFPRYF
Polio RdRp inh = poliovirus RNA polymerase inhibition; 150,000 compounds, 0.66% hits; P03300; % elongation, % (compound at 16.7 µg/mL); poliovirus polymerase elongation, fluorescence polarization; active compounds read low; in the data active = % elongation below about 90%
Starred values were filed as active, the others as inactive; x = not tested or not shown.

SMILES	Mtb MbtI inh	AID504770	MenB inh	Polio RdRp inh
O=C1C2CN3CCN(C2)CC1(c1ccccc1)C3	0	1.8	x	x
Cc1nc2c3cccnc3nn2c(C)c1CCC(=O)NCc1ccccc1	x	x	x	104
CCO/C=C1/C(=O)N(c2ccc(S(=O)(=O)N3CCOCC3)cc2)C(=O)c2ccccc21	17	0.6	-23	96
CCC(=O)Nc1ccc(-c2nc3cccnc3s2)cc1	104	1.6	6	101
COc1cccc(N2C(=O)CC(Sc3ccccc3N)C2=O)c1 (configuration not stated)	x	1.4	x	x
c1csc(-c2nnc3n2-c2ccccc2SC3)c1	-13	-1.5	-28	109
CN(C)c1ccc(/C=N/NC(=O)Cc2ccccc2)cc1	4	-1.2	-6	104
CCOC(=O)c1noc2c1CCc1sccc1-2	4	-0.9	0	101
O=C(O)c1c(-n2cccc2)sc2c1CCC2	0	1.1	x	x
COC(=O)c1ccc(N2C(=O)C(C)SC2c2ccccc2)cc1 (configuration not stated)	x	0	-6	101
Cc1cc(C(=O)CSc2nc(N)nc(N)n2)c(C)n1C1CCS(=O)(=O)C1 (configuration not stated)	4	-2.2	-1	101
CCc1cccc2c1=NC(=O)C=2c1c(C)[nH]n(-c2ccccc2)c1=O	85*	-0.6	-4	97
CC(=O)OC(OC(C)=O)C12C=CC(O1)C1C(=O)N(c3ccccc3-c3ccccc3)C(=O)C12 (configuration not stated)	90*	-0.1	-10	98
S=C(NCCN1CCOCC1)Nc1ccccc1	-1	-1.9	-14	106
Cc1c(Br)c(C(F)(F)F)nn1CC(=O)N1CCOCC1	x	-0.1	9	99
Cc1scc(-c2ccccc2)[n+]1CCO	54*	-0.25	-3	104
Nc1nc(N)c2[nH]c(-c3ccccc3)nc2n1	99	1.2	-27	68*
CCC(=O)Nc1nc(-c2ccc(C)cc2C)cs1	x	2	x	x
C=CCn1c(N)nc2c1c(=O)n(C)c(=O)n2C	-5	-0.6	49*	101
Cc1ccc(-n2c(C)cc(/C=C3\SC(=O)NC3=O)c2C)cc1	-27	0.7	39*	100
c1coc(CNc2nc(C34CC5CC(CC(C5)C3)C4)cs2)c1	59*	0.7	-26	91
COC1=CC(=O)C(C)=CC1=O	x	-3.1*	x	x
O=C1NNC(=S)C1C1CC1 (configuration not stated)	83*	-0.15	17	99
Cc1oc(-c2ccc(Cl)cc2)cc1C(=O)N1CCC(O)(c2ccc(Cl)cc2)CC1	-12	0	8	105
Cc1c(N=c2c(=O)c3ccccc3c2=O)c(=O)n(-c2ccccc2)n1C	9	1.8	-44	63*
SMILES	Mtb MbtI inh	AID504770	MenB inh	Polio RdRp inh
COc1ccccc1Nc1nn(CN2CCCCC2C)c(=S)s1 (configuration not stated)	100*	-0.05	-28	94
O=c1c2c(nc3n1CCC3)sc1c(O)c(Br)ccc12	10	1	38*	100
Nc1cccnc1Sc1nc2cccnc2s1	x	-0.3	x	x
CCOC(CCn1c(SCC(=O)NC2CCCCC2)nc2ccccc2c1=O)OCC	-10	0.05	-16	100
COC(=O)c1ccc(NC(C)=O)c(C(=O)OC)c1	x	-0.1	x	x
COc1ccc(OC)c(-c2nnc3n(Cc4ccc(C)cc4)c(=O)c4ccccc4n23)c1	x	x	x	64*
O=C(O)Cc1c(-c2ccc(Cl)cc2)nc2ccccc2c1C(=O)O	x	-0.6	x	x
COCC(C)NCc1c(F)cccc1F (configuration not stated)	2	0.8	x	x
Cc1cc(C)c(NC(=O)c2oc3c(c2C)-c2[nH]ncc2CC3)c(C)c1	x	x	x	108
CCOC(=O)c1c(NC(=O)c2ccccc2C(=O)O)sc2c1CCCC2	-1	-0.25	4	100
Cc1nc(CSc2n[nH]c(C(C)(C)C)n2)cs1	-10	0.6	8	105
S=c1[nH]nc(COc2ccccc2Cl)n1C1CC1	84*	0.65	-19	x
COc1ccc(-c2nnc3sc(C(C)N4C(=O)c5ccccc5C4=O)nn23)cc1 (configuration not stated)	5	-0.25	-11	102
CCS(=O)(=O)NCC1COC2(CCCCC2)O1 (configuration not stated)	0	0.5	-9	101
COc1ccc(CN2COc3ccc4c(oc(=O)c5ccccc54)c3C2)cc1OC	x	x	x	100
Clc1ccc(Cl)c(-c2nn3c(Cn4nnc5ccccc54)nnc3s2)c1	93*	1.4	-96	102
CC(C)Oc1ccccc1CN	3	1	32*	101
OCCn1nc2c3ccccc3nc-2n(-c2ccccc2)c1=S	72	-0.2	-40	85*
CC1(C)CC(=O)C=C(NNc2ccccn2)C1	58*	-0.55	-78	101
O=C(CN1C(=O)CSC1=O)Nc1nccs1	-6	0.15	-3	96
Cc1ccc(S(=O)(=O)N2CCN(Cn3nc(C)sc3=S)CC2)c(C)c1	68*	1.5	15	106
Cc1ccc2nc(CSc3nnc(-c4cccs4)n3CC3CCCO3)cc(=O)n2c1 (configuration not stated)	32	-0.45	-18	102
Cc1ccc(/C=C/C(=O)NCC2CCN(C(=O)/C=C/c3ccc(C)o3)CC2)o1	89*	-0.55	-4	99
Cc1ccc2nc(-c3ccc(C)s3)c(Nc3ccc4c(c3)OCCO4)n2c1	x	x	x	84*
O=C(NCc1ccco1)C(=S)N1CCOCC1	76*	-0.3	-6	99
SMILES	Mtb MbtI inh	AID504770	MenB inh	Polio RdRp inh
Cc1ccc2[nH]c(=S)oc2c1	61*	0.45	-28	99
O=C(O)CC1(O)c2ccccc2C(=O)N1Cc1ccccc1 (configuration not stated)	x	1.6	-37	90*
O=C(CCCc1ccccc1)Nc1scc2c(=O)oc3ccccc3c12	x	1.3	8	79*
O=C1c2ccccc2C(=O)N1CCSc1ccccc1	6	-0.3	-4	100
Cc1ccc(-c2csc(-c3nnn(-c4ccc(C)c(C)c4)c3N)n2)cc1	19	2.6	8	27*
O=S(=O)(Cc1ccccc1)c1nnnn1-c1ccccc1	-6	0.5	x	x
NCCSc1n[nH]c(=O)[nH]c1=O	8	-0.1	-16	100
COc1ccc(-c2cc(C(=O)Oc3ccc(Cl)cc3)c3ccccc3n2)cc1	x	x	x	105
CC(C(=O)O)c1ccc(N)cc1 (configuration not stated)	x	-0.4	x	x
CN(C)C(=S)Nc1ccccc1N1CCOCC1	95*	-0.6	-11	98
COc1ccc(OCC(=O)NCCO)cc1	14	1.7	35*	102
N#Cc1c(-c2ccccc2)cc(-c2ccccc2)nc1SCC(O)CS(=O)(=O)Cc1ccc(Cl)cc1 (configuration not stated)	x	x	x	89*
CC(O)c1nc2cc3ccccc3cc2[nH]1 (configuration not stated)	89	1.5	34*	102
CC(C)Cn1c(=O)c2sccc2n2c(=S)sc(-c3ccccc3)c12	68*	-1	-11	95
COc1ccc(-c2oc3ncn4nc(COc5ccc(Cl)cc5)nc4c3c2-c2ccc(OC)cc2)cc1	x	x	x	55*
CC1=CC(=O)C(CCOCCC2=CC(=O)C(C)=CC2=O)=CC1=O	100*	0.75	-4	101
Cn1c(CNC2CCCCC2)nc2ccccc21	x	-1.8	x	x
